Tests used:
Assay in all cases: PBM binding z-score (relative to random genomic background probes); higher = stronger binding; sequences stand for … in GC…GCGATTGACAGCGTAGAATGAAGG
[1] = tested on: FXR:RXRa (NR concentration 270 nM, RXRa partner concentration 90 nM)
Outline: (§1)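 For binding z-scores, the reference was random background probes on custom Agilent 4×180K protein-binding microarrays. These arrays were incubated 1 h with ligand-free nuclear receptor dimers in PBS pH 7.4, 2% milk, 0.02% Triton X-100, 1 mM DTT, 0.2 mg/mL BSA and 0.4 mg/ml salmon testes DNA. Fluorescence was scanned after antibody detection of each partner (one per run) and regression-normalized.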

[2] = tested on: LXRa:RXRa (NR concentration 270 nM, RXRa partner concentration 90 nM)
Outline: as §1

[3] = tested on: LXRa homodimer (NR concentration 270 nM)
Outline: as §1

[4] = tested on: LXRb:RXRa (NR concentration 270 nM, RXRa partner concentration 90 nM)
Outline: as §1

[5] = tested on: LXRb homodimer (NR concentration 270 nM)
Outline: as §1

[6] = tested on: PPARa:RXRa (NR concentration 270 nM, RXRa partner concentration 90 nM)
Outline: as §1

[7] = tested on: PPARg:RXRa (NR concentration 180 nM, RXRa partner concentration 90 nM)
Outline: as §1

[8] = tested on: PPARg:RXRa 270nM:90nM, anti-RXR (NR concentration 270 nM, RXRa partner concentration 90 nM)
Outline: as §1

[9] = tested on: PPARg:RXRa 30nM:10nM, anti-RXR (NR concentration 30 nM, RXRa partner concentration 10 nM)
Outline: as §1

[10] = tested on: PPARg:RXRa 90nM:30nM, anti-RXR (NR concentration 90 nM, RXRa partner concentration 30 nM)
Outline: as §1

Sequence | PBM binding z-score [1] | PBM binding z-score [2] | PBM binding z-score [3] | PBM binding z-score [4] | PBM binding z-score [5] | PBM binding z-score [6] | PBM binding z-score [7] | PBM binding z-score [8] | PBM binding z-score [9] | PBM binding z-score [10]
ATCTCTAGGTAACAACTTCAGTGAAAGAGAGGAC | 0.55 | 0.485 | 0.102 | 0.396 | 0.978 | 0.493 | 0.782 | 0.618 | 0.652 | 0.573
ATCTCTAGGTAAAAGTTCAGTGACTCCCGAGGAT | 1.09 | 2.16 | 1.64 | 1.38 | 0.749 | 4.12 | 8.08 | 8.15 | 8.38 | 8.98
TCTCCGAGGACACGAAAGGTCAGAGCTCGACATC | 3.26 | 3.9 | 2.63 | 3.48 | 0.562 | 3.68 | 1.53 | 2.82 | 2.39 | 2.44
CCTACTGGGGCAGAAAGGTTACCATACCATCCGG | 0.253 | 0.567 | 0.201 | 0.837 | -0.839 | 2.14 | 2.05 | 2.74 | 0.989 | 2.22
ATCTCTAGGTATAGATAGTTCAGTGAATGCAAAT | 0.0439 | 0.281 | 0.536 | 0.328 | 0.404 | 0.225 | 0.685 | 0.289 | 0.345 | 0.323
CGTCAAAGTTCAACGAAGGTAACGTAAAGCACGC | 5.82 | 5.6 | 2.79 | 3.6 | 1.02 | 4.68 | 4.43 | 4.94 | 2.06 | 4.07
GTTCCAAGGTGAATAGGTCGTTGATGAGTAGGCG | 1.29 | 0.977 | -0.00758 | 0.642 | 0.0158 | 2.24 | 1.16 | 1.94 | 0.65 | 1.07
TAGCCTAGGTCATGGGCAAGTATACCACGCGAAC | 4.43 | 3.35 | 0.241 | 2.46 | -0.306 | 4.37 | 3.93 | 3.3 | 0.879 | 2.22
TCTTGTAGATCAATACAGGTTAAGAAAGTGCGCT | 0.747 | 2.01 | 0.393 | 1.23 | 0.0132 | 1.29 | 0.19 | 1.49 | 2.99 | 2.11
CCTACTGGGCCACGAAAGGTCACTGATTCAGTGA | 2.97 | 4.41 | 2.54 | 3.75 | -0.0263 | 4.32 | 5.13 | 4.98 | 2.2 | 4.02
AGAACGAAGGCACGCTGAGTTGATAGCAGAGTAG | -0.877 | -0.66 | -0.838 | -1.06 | -0.997 | -0.367 | 0.622 | -0.693 | -0.318 | -0.476
ATCGAAAGGTCGTGAGGTGAGTATTCAGAAAGGC | 5.34 | 4.08 | -0.0279 | 3.34 | 0.35 | 5.12 | 4.06 | 4.24 | 1.5 | 2.96
CCGCCTGGGGCAAAGGTTACCATACTCAGTACGA | 1.58 | 1.77 | 0.256 | 2.07 | -1.01 | 4.22 | 7.52 | 7.16 | 5.72 | 7.35
ACAGACAAGTGATGAAGGTAACTCAGGCTATCAT | -0.375 | -0.259 | -0.503 | -0.446 | -0.469 | -0.37 | 0.531 | -0.282 | -0.0857 | -0.2
ACAGACAGGTGATGAAGGTAACTAAGGCTATCAT | -0.0463 | -0.218 | -0.177 | 0.0824 | -0.634 | 0.196 | 0.606 | 0.00614 | 0.045 | 0.0556
CCGACTGGGGCAGAAAGGTAACCATACCATCCGG | -0.151 | -0.447 | -0.528 | -0.363 | -1.18 | 0.647 | 1.05 | 1.25 | -0.0627 | 0.913
AGAACGAGGGCACGCTGTGTTGATAGCAGAGTAG | 0.77 | 0.377 | -0.602 | 0.159 | -1.07 | 1.92 | 2.14 | 1.81 | 0.262 | 1.12
ATCTCTAGGTAAAAGTTCAGTTAATCCCGAGGAT | 1.31 | 1.89 | 1.81 | 1.34 | 1.19 | 4.56 | 8.35 | 7.9 | 8.17 | 8.69
TCTGCTAGGTCAACGATGGTCCGCTAATCTGCTA | 2.99 | 2.08 | -0.377 | 1.02 | -0.262 | 3 | 2.07 | 2.75 | 1.9 | 2.22
ATCTCTAGGTTAAGTTCAGTGAAAGATCGATAGA | 1.78 | 2.76 | 1.8 | 1.49 | 1.76 | 2.41 | 1.87 | 2.34 | 1.11 | 1.83
AATACAGGGTCACTAGGCCAAAGTAGGTACGAAT | 6.51 | 4.99 | 1.08 | 4 | 1.01 | 6.26 | 8.6 | 6.83 | 4.18 | 6.09
TAGGCTAGGTCAGATCGGGCCAGTATACGCTATA | 1.84 | 0.947 | -0.397 | 0.688 | -0.542 | 1.42 | 0.684 | 0.646 | -0.0664 | 0.434
CGTCCAAGGTCAATCCTAGGTCAGTGAAAGCATT | 7.14 | 5.85 | 3.44 | 4.8 | 1.43 | 5.47 | 4.38 | 4.75 | 1.43 | 3.63
